The nature of assay [1]: optical density shifts of acrAB sulA E. coli – strain DRC41, OD650, 48 h, E. coli filamentation inducer project, primary screen (AID 1152).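 Further: E. coli MC1000 strain DRC41 lacking acrAB efflux pump and sulA.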 The settings on record: higher = more signal, called active from +8 up or from −8 down.
Assay [2] can be described thus: probe aLefty1 binding on compound microarray – biochemical, small-molecule microarray, 635/667 nm fluorescence, primary screen (AID 1153).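 Further: score merges spot fluorescence with signal-to-noise ratio from the scanned slide images.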 The settings on record: higher = more signal.
Assay [3] in a line: plasmodial surface anion channel blockers, osmotic lysis – cell-based, P. falciparum Indochina, OD700, 1 h, primary screen (AID 1154). The settings on record: P. falciparum Indochina infected RBC osmotic lysis, higher = more signal, called active from +8 up or from −8 down.
A short description of assay [4]: plasmodial surface anion channel blockers, osmotic lysis – cell-based, P. falciparum Indochina, OD700, 2 h, primary screen (AID 1155).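 Further: lysis reports solute entry through the parasite surface anion channel PSAC.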 The settings on record: P. falciparum Indochina infected erythrocytes, higher = more signal, called active from +8 up or from −8 down.
A short description of assay [5]: changes in parasitized red cell lysis, either direction – P. falciparum Indochina, OD700, 3 h, PSAC antagonist project, primary screen (AID 1156). The conditions noted are these: P. falciparum-infected erythrocytes, osmotic lysis, higher = more signal, called active from +8 up or from −8 down.
A short description of assay [6]: plasmodial surface anion channel blockers, osmotic lysis – cell-based, P. falciparum Indochina, OD700, 18 h, primary screen (AID 1157). The conditions noted are these: P. falciparum Indochina infected erythrocytes, osmotic lysis OD700, 18 h; higher = more signal, called active from +8 up or from −8 down.
Assay [7] in a line: S6 kinase pathway phospho-S6 level changes – cell-based, A549, cytoblot, luminescence, serum-stimulated, primary screen (AID 1158).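 Further: serum-stimulated A549 lung adenocarcinoma cells; signal is phosphorylated S6 detected by cytoblot immunostaining with HRP secondary.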 The settings on record: 5 h, higher = more signal.
Assay [8] deals with NADPH oxidase 2 (Homo sapiens) (UniProt P04839). The assay can be described thus: compounds shifting NOX2 Amplex Red fluorescence – cell-based, HEK293-NOX2, PMA-stimulated, NOX inhibitor project, primary screen (AID 1159). Further: test concentration not given here. The settings on record: 45 min, higher = more signal, called active from +8 up or from −8 down.
Assay [9] deals with NADPH oxidase 4 (Homo sapiens) (UniProt Q9NPH5). The assay can be described thus: compounds shifting NOX4 Amplex Red fluorescence – cell-based, HEK293-NOX4, tetracycline-induced, NOX inhibitor project, primary screen (AID 1160). The settings on record: HEK293-NOX4, Amplex Red H2O2 fluorescence, 45 min; higher = more signal, called active from +8 up or from −8 down.
In assay [10] the target is NADPH oxidase 5 (Homo sapiens) (UniProt Q96PH1). The assay can be described thus: compounds shifting NOX5 Amplex Red fluorescence – cell-based, HEK293-NOX5, NOX inhibitor project, primary screen (AID 1161). The settings on record: HEK293-NOX5, ionomycin, 45 min, higher = more signal.

The source made the active and inactive calls.

Drawing on PubChem BioAssay, this text covers z-score and composite z-score for 13 compounds.

Sequence of NADPH oxidase 5 (Homo sapiens) (Q96PH1 whole entry, looked up): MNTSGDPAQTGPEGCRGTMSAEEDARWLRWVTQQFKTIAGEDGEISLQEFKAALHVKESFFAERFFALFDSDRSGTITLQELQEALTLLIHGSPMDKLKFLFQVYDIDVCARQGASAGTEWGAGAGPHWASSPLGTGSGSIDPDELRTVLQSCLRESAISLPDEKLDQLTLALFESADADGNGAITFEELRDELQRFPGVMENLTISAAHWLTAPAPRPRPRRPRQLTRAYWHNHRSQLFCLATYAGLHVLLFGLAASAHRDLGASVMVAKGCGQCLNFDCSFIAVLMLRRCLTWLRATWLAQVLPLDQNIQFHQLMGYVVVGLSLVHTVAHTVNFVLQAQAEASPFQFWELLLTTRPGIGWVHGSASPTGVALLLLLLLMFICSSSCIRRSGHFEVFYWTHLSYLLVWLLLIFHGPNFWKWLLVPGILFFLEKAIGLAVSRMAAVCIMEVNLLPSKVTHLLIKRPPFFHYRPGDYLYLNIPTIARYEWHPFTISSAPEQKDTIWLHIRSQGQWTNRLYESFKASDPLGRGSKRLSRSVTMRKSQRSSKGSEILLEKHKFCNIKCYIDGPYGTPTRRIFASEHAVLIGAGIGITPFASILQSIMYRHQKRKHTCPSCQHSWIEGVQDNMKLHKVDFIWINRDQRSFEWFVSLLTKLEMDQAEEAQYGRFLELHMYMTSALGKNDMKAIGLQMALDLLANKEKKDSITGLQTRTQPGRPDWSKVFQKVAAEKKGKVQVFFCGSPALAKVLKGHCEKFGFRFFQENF
Sequence of NADPH oxidase 2 (Homo sapiens) (P04839 whole entry, looked up): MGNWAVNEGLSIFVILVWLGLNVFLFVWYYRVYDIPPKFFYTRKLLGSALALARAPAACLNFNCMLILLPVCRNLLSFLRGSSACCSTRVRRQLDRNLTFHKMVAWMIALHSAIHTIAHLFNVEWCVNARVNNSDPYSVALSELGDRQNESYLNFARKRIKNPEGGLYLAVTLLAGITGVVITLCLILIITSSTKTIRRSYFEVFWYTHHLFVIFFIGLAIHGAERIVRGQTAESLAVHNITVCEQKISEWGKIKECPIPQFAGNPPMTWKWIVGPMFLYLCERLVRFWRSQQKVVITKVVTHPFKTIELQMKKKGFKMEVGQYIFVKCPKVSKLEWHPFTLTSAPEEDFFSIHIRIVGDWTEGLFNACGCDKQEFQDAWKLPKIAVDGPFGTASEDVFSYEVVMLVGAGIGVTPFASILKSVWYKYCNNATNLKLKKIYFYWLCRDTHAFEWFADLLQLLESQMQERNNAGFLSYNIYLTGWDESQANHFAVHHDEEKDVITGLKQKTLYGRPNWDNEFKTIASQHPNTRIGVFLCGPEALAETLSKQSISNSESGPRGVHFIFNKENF
Sequence of NADPH oxidase 4 (Homo sapiens) (Q9NPH5 whole entry, looked up): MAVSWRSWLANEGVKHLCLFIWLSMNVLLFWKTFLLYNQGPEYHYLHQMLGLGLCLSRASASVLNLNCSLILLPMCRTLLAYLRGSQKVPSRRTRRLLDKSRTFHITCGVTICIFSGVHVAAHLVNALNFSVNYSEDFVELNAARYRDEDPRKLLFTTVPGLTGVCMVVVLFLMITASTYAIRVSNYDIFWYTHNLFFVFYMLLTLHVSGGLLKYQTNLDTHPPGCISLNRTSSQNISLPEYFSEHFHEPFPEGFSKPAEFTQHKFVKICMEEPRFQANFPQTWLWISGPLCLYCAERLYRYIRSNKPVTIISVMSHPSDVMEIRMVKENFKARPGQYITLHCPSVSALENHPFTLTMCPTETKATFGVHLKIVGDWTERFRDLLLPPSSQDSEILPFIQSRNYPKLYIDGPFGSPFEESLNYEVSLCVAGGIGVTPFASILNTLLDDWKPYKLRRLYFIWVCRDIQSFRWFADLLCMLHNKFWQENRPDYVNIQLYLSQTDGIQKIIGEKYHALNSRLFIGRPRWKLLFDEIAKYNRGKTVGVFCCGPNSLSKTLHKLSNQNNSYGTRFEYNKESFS

Consider `OCC1CC(c2ccccc2)=NO1` (stereo not given), for which the z-score was 0.727 (inactive) in assay [1]; 5.51 (inactive) in assay [3]; 0.623 (inactive) in assay [4]; -0.182 (inactive) in assay [5]; 0.206 (inactive) in assay [6]; 0.137 in assay [7]. Besides, the z-score was -1.17 (inactive) in assay [8], -0.137 (inactive) in [9] and 0.273 in [10]. In assay [2], the composite z-score turned out to be 0.0278.
On to `COCCCNC(=O)[C@@]1(Cc2ccccc2N=[N+]=[N-])N=C(c2ccc(OCCCO)cc2)O[C@H]1c1ccccc1`, for which the z-score in assay [1] was -0.3 (inactive); in assay [3], 21.5 (active); in assay [4], 4.21 (inactive); in assay [5] it was 1.28 (inactive); in assay [6], 1.4 (inactive); in [7], 0.796. The values for the z-score in assay [8], in assay [9] and in [10] were -2.06 (inactive), -0.374 (inactive) and -1.63, respectively. In addition, the composite z-score in [2] was found to be 0.535.
Take `COc1ccc(CN(C2=CC[C@@]3(C(N)=O)C(=O)C(Cl)=C(Cl)C(=O)[C@@]3(C#N)C2)S(=O)(=O)c2ccc(Br)cc2)cc1`: the z-score in assay [1] is 1.3 (inactive); in assay [3] it was 5.11 (inactive); in assay [4] it was -1.24 (inactive); in [5], -1.94 (inactive); in [6] it was -2.3 (inactive); in assay [7] it was 0.881. The z-score in assay [8] is 1.76 (inactive); in [9], -0.275 (inactive); in assay [10], 0.362. Moreover, the composite z-score in [2] is -0.0042.
As for `CC(=O)NCCCC[C@@H]1NC(=O)[C@@H]2C[C@H](C(=O)NCCCC[N+](C)(C)C)[C@H](c3ccc(O)cc3)N2C1=O`, the z-score in assay [1] is -0.003 (inactive); in [3], 0.369 (inactive); in assay [4] it was -1.08 (inactive); in [5], 0.267 (inactive); in assay [6], -2.27 (inactive); in assay [7], 1.34. The z-score in assay [8] is -3.26 (inactive); in assay [9] it was -2.25 (inactive); in assay [10] it was -4.41. The same compound had a composite z-score in assay [2] of 0.389.
Consider `C=CCN1C(=O)[C@@]2(O[C@@H](CCn3cc([C@H](O)c4ccccc4)nn3)[C@H]([Si](C)(C)c3ccc(OC)cc3)[C@H]2C)c2cc(N3CCC3=O)ccc21`, for which the z-score in assay [1] was 0.359 (inactive); in assay [3] it was 14.4 (active); in assay [4], 1.98 (inactive); in assay [5], 0.292 (inactive); in [6], 1.01 (inactive); in assay [7], -0.266. Besides, the z-score in assay [8] is 0.631 (inactive); in assay [9], -0.498 (inactive); in assay [10] it was 0.0158. Besides, the composite z-score in [2] is -0.189.
`COc1ccc([Si](C)(C)[C@H]2[C@H](CC(=O)N(CCO)Cc3ccccc3)O[C@@]3(C(=O)N(Cc4cccc(N5CCOC5=O)c4)c4ccccc43)[C@@H]2C)cc1`: the z-score was 0.359 (inactive) in assay [1]; 12.9 (active) in assay [3]; 2.72 (inactive) in assay [4]; 1.68 (inactive) in assay [5]; 1.31 (inactive) in assay [6]; 0.315 in [7]. The z-score in assay [8] is 0.681 (inactive); in [9] it was 0.7 (inactive); in assay [10], 2.48. In addition, in assay [2], the composite z-score was 0.114.
As to `CCCCCCCCCCC(O)C1C=CC2C(=O)N(C)C(=O)C2N1NC(=O)OC(C)(C)C` (stereo not given), the z-score in [1] was -3.07 (inactive); in assay [3], 8.95 (active); in assay [4], 2.45 (inactive); in assay [5] it was -1.28 (inactive); in assay [6], 1.81 (inactive); in [7], -1.36. Besides, the results for the z-score in assay [8], in assay [9] and in assay [10] were -0.67 (inactive), -7.78 (inactive) and -3.78, respectively. The composite z-score in assay [2] was -0.239.
`CN(C)C(=O)[C@]1(CCS(=O)(=O)c2ccccc2)N=C(c2ccc(OCCCO)cc2)O[C@@H]1c1ccccc1N=[N+]=[N-]`: the z-score is -0.0791 (inactive) in [1]; 31.2 (active) in [3]; 27.2 (active) in assay [4]; 2.03 (inactive) in assay [5]; 6.58 (inactive) in assay [6]; 0.178 in assay [7]. For the same compound, the z-score was 0.502 (inactive) in assay [8], 1.64 (inactive) in [9] and 1.24 in assay [10]. The composite z-score in [2] was determined as 0.382.
Turning to `O=C1NC(=O)C2C1C=CC(C(O)c1cccc3ccccc13)N2Nc1ccc(Cl)cc1Cl` (stereo not given), the z-score is -1.85 (inactive) in assay [1]; 1.98 (inactive) in assay [3]; 0.994 (inactive) in assay [4]; -2.46 (inactive) in [5]; 1.42 (inactive) in assay [6]; -1.11 in assay [7]. Also, the z-score is -1.37 (inactive) in assay [8], -6.34 (inactive) in assay [9] and -3.5 in assay [10]. Further, the composite z-score in assay [2] came to 0.505.
In the case of `C=CCOC(=O)[C@H]1[C@@H]2C(=O)O[C@@H](c3ccccc3)[C@@H](c3ccccc3)N2[C@@H](c2ccc(OCCOC(=O)[C@@H]3C[C@@H]4C(=O)N5CCC[C@H]5C(=O)N4[C@@H]3c3ccc(O)cc3)cc2)[C@]12C(=O)Nc1ccc(I)cc12`, the z-score in assay [1] is -0.695 (inactive); in assay [3] it was 1.81 (inactive); in assay [4] it was 1.74 (inactive); in [5], 0.836 (inactive); in [6] it was 0.889 (inactive); in assay [7], -0.597. Moreover, the z-score in [8] was 1.47 (inactive); in [9], 0.482 (inactive); in [10], 0.186. In assay [2], this compound displayed a composite z-score of 0.293.
`CC(C)C[C@@H]1NC(=O)[C@@H]2C[C@H](C(=O)NCCCCCN)[C@H](c3ccc(O)cc3)N2C1=O`: the z-score in assay [1] was -0.899 (inactive); in [3] it was 0.932 (inactive); in [4], -0.0263 (inactive); in assay [5], -0.302 (inactive); in assay [6], 0.0068 (inactive); in assay [7], -0.928. In addition, the z-score in [8] was -0.125 (inactive); in assay [9], -1.36 (inactive); in assay [10] it was 0.553. In [2], the composite z-score was -0.463.
For the compound `COC(=O)c1c2oc(c1C(=O)OC)C(=O)N(Cc1ccccc1)Cc1cn(nn1)C[C@H](Cc1ccccc1)NC(=O)N[C@H](CO)CC2`, the z-score is 0.959 (inactive) in assay [1]; 1.67 (inactive) in assay [3]; 0.393 (inactive) in assay [4]; -0.252 (inactive) in assay [5]; 0.213 (inactive) in [6]; 1.18 in [7]. In addition, the z-score in assay [8] is -1.13 (inactive); in assay [9], 1.06 (inactive); in [10], -0.397. In addition, the composite z-score in assay [2] was -0.0942.
Regarding `C=CCC(OC(C)=O)[C@@H]1[C@@H](N(Cc2cccc3ccccc23)C(=O)c2cccc3ccccc23)c2cc(OCCCO)ccc2N1C(=O)c1ccc(-c2ccccc2)cc1` (stereo not given in full), the z-score in [1] was -0.929 (inactive); in assay [3], -0.17 (inactive); in [4] it was 0.526 (inactive); in [5], 0.0426 (inactive); in assay [6], 0.361 (inactive); in [7], 0.684. For the same compound, the results for the z-score in assay [8], in assay [9] and in assay [10] were -0.677 (inactive), 0.104 (inactive) and -2.47, respectively. In addition, the composite z-score in assay [2] is -0.106.
